EBV gp42 inh: inhibitors of Epstein-Barr virus glycoprotein 42; Q1HVG2; 0.42% of 220,000 active; inhibition, % (tested at 21.74 µM); Fluorescence polarization binding assay, mP read-out; AID 1085; in the data active means inhibition above about 50%
Target sequence (Q1HVG2 whole entry, looked up): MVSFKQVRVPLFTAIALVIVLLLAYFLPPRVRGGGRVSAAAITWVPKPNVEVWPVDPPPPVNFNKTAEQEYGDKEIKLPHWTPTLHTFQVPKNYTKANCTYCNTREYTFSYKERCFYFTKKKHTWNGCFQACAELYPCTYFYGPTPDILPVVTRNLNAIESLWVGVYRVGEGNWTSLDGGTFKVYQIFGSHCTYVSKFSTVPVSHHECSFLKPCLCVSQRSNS
GLD-1 RNA inh: GLD-1-TGE RNA interaction inhibition (C. elegans); purified GLD-1 + fluorescein TGE RNA, fluorescence polarization; inhibition, % at 5.96 µM; 0.44% of 320,000 active; AID 2280;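 active means percent inhibition above a per-plate cutoff, the plate mean of test compounds plus 3 SD, cut at about 30% in these data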;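 further: 0% = DMSO wells with GLD-1 and probe and 100% = wells lacking GLD-1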
MEX-5 binding: C. elegans MEX-5 TCR-2 RNA binding activity; Q9XUB2; MEX-5/FITC-TCR2 RNA binding, fluorescence polarization; active compounds read low; activity score (negative = inhibition of binding), % at 10 µM; 0.38% of 300,000 active; AID 1832;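 active means inhibition past about -25% in most replicates, and total fluorescence under double the plate's negative control median, limit read from the data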;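 further: 0% = DMSO and -100% = 5 µM competing unlabeled TCR2 RNA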
Bcl-xL primary: inhibitors of human Bcl-xL. Q07817. GST-Bcl-xL / FITC-Bim BH3 peptide fluorescence polarization. inhibition, % at 10.9 µM. 0.7% of 320,000 active. AID 2129;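 active means inhibition above the mean of all tested compounds plus 3 SD, cutoff set per campaign, cut at about 30% in these data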;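 further: 0% = DMSO wells and 100% = unlabeled Bim-BH3 peptide competitor; inhibitors lower millipolarization by displacing the labeled peptide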
Target sequence (Q07817 whole entry, looked up): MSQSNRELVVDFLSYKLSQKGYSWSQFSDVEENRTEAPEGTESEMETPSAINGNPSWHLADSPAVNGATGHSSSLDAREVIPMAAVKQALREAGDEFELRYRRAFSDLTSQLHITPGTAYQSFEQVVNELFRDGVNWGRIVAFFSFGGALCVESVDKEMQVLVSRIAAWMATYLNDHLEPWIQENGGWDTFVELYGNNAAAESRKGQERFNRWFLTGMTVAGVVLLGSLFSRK
MCL1-BIM inh: inhibitors of human MCL1 binding to BIM-BH3 peptide; 0.68% of 320,000 active; inhibition, % at 10.9 µM; Q07820; GST-MCL1 / FITC-Bim-BH3 fluorescence polarization;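 active means inhibition above the mean inhibition of all tested compounds plus 3 SD, set per campaign, cut at about 40% in these data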;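 further: 0% = DMSO wells and 100% = unlabeled Bim-BH3 peptide control; higher means more loss of mP so more displacement of Bim peptide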
eLon inh: inhibits E. coli Lon protease. P0A9M0. purified E. coli Lon protease, fluorescence polarization. inhibition, % at 7.94 µM. 0.42% of 360,000 active. AID 602123; in the data active means inhibition above about 13%, passing the limit was not always enough;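 further: 0% = enzyme with probe and DMSO and 100% = no enzyme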
* marks the source's active call; other numbers are inactive results. A selection: hits, their analogues and other compounds. The true share with any hit is near 1.5%.

`CN=C1S/C(=C\c2cn(CC(=O)OC)c3ccccc23)C(=O)N1C` gave EBV gp42 inh -10, GLD-1 RNA inh -17, MEX-5 binding -28*, Bcl-xL primary -2, MCL1-BIM inh -2 and eLon inh -15.
For Cc1nnc(NC(=O)CSc2nc3c(c(=O)n2CCc2ccccc2)SC(C)C3)s1 (stereo not given) the results were EBV gp42 inh -5, GLD-1 RNA inh 6, MEX-5 binding 1, Bcl-xL primary -4, MCL1-BIM inh -8 and eLon inh -11.
For CCOCCCNC1=C(Cl)C(=O)c2ccccc2C1=O the results were EBV gp42 inh -30, GLD-1 RNA inh -1, MEX-5 binding -4, Bcl-xL primary 34*, MCL1-BIM inh 33 and eLon inh -7.
`O=C(O)c1ccc2c(c1)C1C=CCC1C(c1ccncc1)N2` (stereo not given) gave EBV gp42 inh -9, GLD-1 RNA inh 9, MEX-5 binding -24, Bcl-xL primary 18, MCL1-BIM inh 19 and eLon inh 7.
`CC(C)OCCCn1c(=NC(=O)c2ccncc2)c(C#N)cc2c(=O)n3ccccc3nc21` gave EBV gp42 inh 44, GLD-1 RNA inh 17, MEX-5 binding -5, Bcl-xL primary 34*, MCL1-BIM inh 37 and eLon inh -3.
CC[n+]1c(/C=C/c2ccc(OC)c(OC)c2)ccc2ccccc21 was read as GLD-1 RNA inh -107, MEX-5 binding 9, Bcl-xL primary -11, MCL1-BIM inh -19 and eLon inh -26.
`Cc1cc(-c2ccc(N3CCOCC3)cc2)nc2ccccc12` gave EBV gp42 inh 56*, GLD-1 RNA inh -93, MEX-5 binding -4, Bcl-xL primary 18, MCL1-BIM inh 20 and eLon inh 19.
For CCn1cc(C2=NCCO2)c2ccccc21 the results were EBV gp42 inh -6, GLD-1 RNA inh 8, MEX-5 binding 5, Bcl-xL primary 1, MCL1-BIM inh 4 and eLon inh -14.
`COc1ccccc1Nc1nc2cc(C)ccc2cc1C#N` gave EBV gp42 inh -12, GLD-1 RNA inh -13, MEX-5 binding 0, Bcl-xL primary 0, MCL1-BIM inh -8 and eLon inh -4.
`CCOC(=O)CNc1c(-c2ccc(F)cc2)nc2cnccn12` gave GLD-1 RNA inh 15, MEX-5 binding -12, Bcl-xL primary 33*, MCL1-BIM inh 24 and eLon inh -4.
Screening C=CCn1c(SCC(=O)Nc2nc(C)cs2)nnc1C(NC(=O)c1ccccc1)C(C)C (stereo not given) returned EBV gp42 inh 3, GLD-1 RNA inh 5, MEX-5 binding -1, Bcl-xL primary 4, MCL1-BIM inh 4 and eLon inh -3.
O=C(ONc1ccc(N=NC(=O)c2ccccc2O)cc1)c1ccccc1 was read as EBV gp42 inh 89*, GLD-1 RNA inh 8, MEX-5 binding -1, Bcl-xL primary 12, MCL1-BIM inh 23 and eLon inh 9.
For COc1cc2c(cc1OC)C(c1ccc(-c3ccc(Cl)c(Cl)c3)o1)=NCC2 the results were EBV gp42 inh 7, GLD-1 RNA inh 3, MEX-5 binding -35*, Bcl-xL primary 3, MCL1-BIM inh -2 and eLon inh -13.
`CCCn1c(N)c(NCCN2CCOCC2)c(=O)[nH]c1=O` gave EBV gp42 inh 25, GLD-1 RNA inh 28, MEX-5 binding -31*, Bcl-xL primary 33*, MCL1-BIM inh 25 and eLon inh 9.
CCN1CCN(Cc2ccc(NC(=O)c3ccc(C)c(/C=C/c4cnc(Nc5cc(N6CCNCC6)nc(C)n5)cn4)c3)cc2C(F)(F)F)CC1 was read as GLD-1 RNA inh -148, MEX-5 binding 27, Bcl-xL primary 38*, MCL1-BIM inh 17 and eLon inh -151.
`Nc1ccc2nc(CCCO)[nH]c2c1` gave EBV gp42 inh -12, GLD-1 RNA inh 0, MEX-5 binding -49*, Bcl-xL primary 3, MCL1-BIM inh 2 and eLon inh -1.
Screening Cc1ccc(O)c(-c2cc(C(=O)Nc3ccc(S(=O)(=O)Nc4nccc(C)n4)cc3)[nH]n2)c1 returned EBV gp42 inh -3, GLD-1 RNA inh 5, MEX-5 binding -29*, Bcl-xL primary 9, MCL1-BIM inh 5 and eLon inh -6.
For CCN1CCCC1CNC(=S)Nc1ccc(C(C)=O)cc1 (stereo not given) the results were EBV gp42 inh 9, GLD-1 RNA inh 5, MEX-5 binding -1, Bcl-xL primary 8, MCL1-BIM inh 11 and eLon inh -3.
For CC(C)(C)c1ccc(-n2ncc3c2CCCC3NC(=O)CCN2CCCO2)cc1 (stereo not given) the results were GLD-1 RNA inh 2, MEX-5 binding -2, Bcl-xL primary 5, MCL1-BIM inh 3 and eLon inh -5.
`CCOC(=O)c1c(C)oc2c1c(C(c1ccccc1)N1CCOCC1)c(O)c1ccccc12` (stereo not given) gave EBV gp42 inh -23, GLD-1 RNA inh 9, MEX-5 binding 0, Bcl-xL primary 1, MCL1-BIM inh 3 and eLon inh 5.
CCn1c(SCc2nc3sc(C(=O)O)c(C)c3c(=O)[nH]2)nc2ccccc21 was read as EBV gp42 inh 19, GLD-1 RNA inh 0, MEX-5 binding -43*, Bcl-xL primary 24, MCL1-BIM inh 28 and eLon inh -42.
For Cc1noc(C)c1NC(=O)N(C)C[C@H]1Oc2c(NC(=O)NC(C)C)cccc2C(=O)N([C@H](C)CO)C[C@@H]1C the results were GLD-1 RNA inh 10 and eLon inh -3.
`C=CCNc1nc2ccccc2nc1NS(=O)(=O)c1cccs1` gave EBV gp42 inh -8, GLD-1 RNA inh 1, MEX-5 binding 0, Bcl-xL primary 9, MCL1-BIM inh 4 and eLon inh 10.
`COc1cccc(NC(=O)CN(C)C(C)C(=O)Nc2ccc(S(=O)(=O)N3CCCC3)cc2)c1` (stereo not given) gave EBV gp42 inh -2, GLD-1 RNA inh -1, MEX-5 binding -2, Bcl-xL primary 5, MCL1-BIM inh -2 and eLon inh 7.
Screening Oc1ccc(/C=N/Nc2ncnc3nc[nH]c23)cc1 returned EBV gp42 inh -21, GLD-1 RNA inh -1, MEX-5 binding -29*, Bcl-xL primary 6, MCL1-BIM inh -4 and eLon inh 6.
Screening Cc1nc2ccc(S(=O)(=O)NCC(=O)NCCN3CCCCCC3)cc2s1 returned EBV gp42 inh -2, GLD-1 RNA inh -7, MEX-5 binding 0, Bcl-xL primary 41*, MCL1-BIM inh 42* and eLon inh 0.
OCCCc1nc2n(n1)C(c1ccccc1)C=C(c1ccc(F)cc1)N2 (stereo not given) was read as EBV gp42 inh 25, GLD-1 RNA inh 6, MEX-5 binding -1, Bcl-xL primary 10, MCL1-BIM inh 7 and eLon inh -7.
`O=C(CSc1ncccn1)NCc1ccc(F)cc1` gave EBV gp42 inh -36, GLD-1 RNA inh 3, MEX-5 binding 0, Bcl-xL primary -7, MCL1-BIM inh -15 and eLon inh 8.
Screening CCOc1ccc(CC(=O)N2CCC3(CC2)NCCc2[nH]cnc23)cc1 returned GLD-1 RNA inh -4, MEX-5 binding 4, Bcl-xL primary -7, MCL1-BIM inh -8 and eLon inh -15.
Screening COc1ccc(OC)c(S(=O)(=O)Nc2ccc(O)c(Sc3ncn[nH]3)c2)c1 returned EBV gp42 inh -8, GLD-1 RNA inh 4, MEX-5 binding -34*, Bcl-xL primary 9, MCL1-BIM inh 16 and eLon inh 0.
